An excerpt weighted towards active compounds, which were near 1.9% of everything screened.
Efa HMGR inh – blocks class II HMG-CoA reductase of Enterococcus faecalis. purified E. faecalis HMGR, NADPH absorbance 340 nm kinetic. inhibition, % at 10 µM. 190,000 tested, 0.41% active;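 active = inhibition above a set limit, the median over all tested compounds plus 3 SD, cut at about 9.5% in these data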;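 note: enzyme runs in reverse so mevalonate oxidation gives rising NADPH absorbance; 0% = complete reaction with DMSO and 100% = background rate lacking mevalonate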
14-3-3 Bad PPI – disrupts binding of bovine 14-3-3 zeta to phospho-Bad peptide; P63103; TR-FRET 14-3-3zeta/Dy647-pBad peptide displacement, 1 h; inhibition, % at 21.7 µM; 220,000 tested, 0.71% active; AID 781;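 active = inhibition above about 70%, limit read from the data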;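 note: 0% = full 14-3-3 plus peptide FRET controls and 100% = background without 14-3-3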
NCF1 inh – blocks human p47phox regulatory protein of NADPH oxidases; inhibition, % at 24.7 µM; p47phox/p22phox peptide binding, fluorescence polarization, 2 h; 220,000 tested, 0.53% active; P14598;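 active = inhibition above about 30%, limit read from the data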;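 note: 0% = p47phox with labelled peptide and 100% = labelled peptide alone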
Target sequence (P14598 whole entry, looked up): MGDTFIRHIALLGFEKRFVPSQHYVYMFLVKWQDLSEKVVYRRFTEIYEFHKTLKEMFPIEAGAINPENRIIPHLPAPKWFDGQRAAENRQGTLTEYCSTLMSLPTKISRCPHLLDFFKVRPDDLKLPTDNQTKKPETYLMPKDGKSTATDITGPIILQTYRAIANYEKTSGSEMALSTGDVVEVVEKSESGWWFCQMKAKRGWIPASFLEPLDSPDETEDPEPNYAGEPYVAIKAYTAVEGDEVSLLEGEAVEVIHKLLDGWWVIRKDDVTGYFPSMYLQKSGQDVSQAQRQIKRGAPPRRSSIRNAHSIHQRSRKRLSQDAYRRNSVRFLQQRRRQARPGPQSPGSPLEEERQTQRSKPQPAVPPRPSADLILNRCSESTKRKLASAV
dFosB act – mouse delta FosB homodimer activation; purified delta FosB, TAMRA-CDK5 oligo fluorescence polarization; percent of positive-control signal above neutral wells; activation, % at 25 µM; 340,000 tested, 0.99% active;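 active = mean activation above about 17%, with every replicate also reaching it, limit read from the data, passing the limit was not always enough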
Numbers without * were called inactive; . = no result given; [ ] = remark or other dose.

SMILES	Efa HMGR inh	14-3-3 Bad PPI	NCF1 inh	dFosB act
Cc1cc2[nH]c3c(c[n+](C)c4ccccc34)c2cc1C	-3	24	50*	-86
N#CC(C(N)=O)=C1CCCCC1	.	5	75*	3
O=C(C/C=N/OCc1ccc(F)cc1Cl)c1cnc(-c2ccccc2)s1	11*	-13	-20	3
O=C(Nc1ccn(CCCN(CCCn2ccc(NC(=O)OCc3ccccc3)nc2=O)CCc2cc3ccccc3[nH]2)c(=O)n1)OCc1ccccc1	.	.	.	83*
COc1ccc(-c2csc(C)n2)cc1	9.8*	1	-12	0
CN(CC(=O)Nc1cccc(F)c1)C(=O)c1ccc(C(=O)c2ccccc2)cc1	.	.	.	-13
COc1cc(C(c2nnnn2C2CCCC2)N2CCN(C)CC2)cc(OC)c1OC (stereo not drawn)	-1	80*	0	-3
CCOC(=O)c1nc2cc3n(c(C)c-2c1C)C(C)C(C)=C3C (stereo not drawn)	-2	10	56*	-14
CCc1ccccc1N(C)S(=O)(=O)c1ccc2[nH]cc(C(=O)O)c(=O)c2c1	1	17	-1	-15
O=C(Nc1ccc(N2CCOCC2)c([N+](=O)[O-])c1)c1ccco1	-2	-3	-3	1
Cc1ccc(OCC(=O)Nc2ccc(N3CCCC3)cc2)cc1C	-4	74*[fluorescence artefact?]	10	10
CC1C(=O)C(C)C(c2cc(Cl)ccc2O)NC1c1cc(Cl)ccc1O (stereo not drawn)	.	.	.	20*
COc1cccc(/C=C2/SC(=S)N(CC(=O)NNC(=O)c3ccccc3O)C2=O)c1	.	.	.	21*
O=C(NCCO)Nc1ccc2nc(-c3ccco3)c(-c3ccco3)nc2c1	0	80*	-21	.
O=C(N/C(=C\c1cccnc1)C(=O)N1CCC(O)CC1)c1ccccc1	.	.	.	-4
CC1CC(C)CN(CCOc2ccc(Cl)cc2Cl)C1 (stereo not drawn)	-7	72*	-18	-4
Cc1nn(CC(=O)Nc2ccc3c(c2)oc2ccccc23)c(=O)c2ccccc12	-5	66	39*	7
CNc1nc(N)c([N+](=O)[O-])c(NC2CCCCC2)n1	.	.	.	-12
Cc1ccc(C(=O)OC(C)C(=O)NC(C)CCc2ccccc2)o1 (stereo not drawn)	.	.	.	-14
CCOC(=O)c1cnc2ccc(OC)cc2c1Nc1ccc(N2CCN(C)CC2)cc1	.	.	.	36*
CCN1CCN(Cc2ccc(NC(=O)c3ccc(C)c(NC(=O)c4ccc5n[nH]nc5c4)c3)cc2C(F)(F)F)CC1	.	-5	-9	-10
CCCn1c(=O)[nH]c(=O)c2c1nc(-c1ccc3c(c1)OCCO3)n2CCN1CCOCC1	5	72*	-7	0
O=C1NN(c2ccccc2)C(=O)/C1=C/c1ccc(-c2ccc(C(=O)O)cc2)o1	.	.	.	-5
CCN(CC)CCCC(C)Nc1c2ccc(Cl)cc2nc2ccc(OC)cc12 (stereo not drawn)	1	-12	4	.
COc1cc(OC)c(C2CC(=O)N3CN(c4ccccc4C)CSC3=C2C#N)cc1OC (stereo not drawn)	-2	-12	47*	.
SMILES	Efa HMGR inh	14-3-3 Bad PPI	NCF1 inh	dFosB act
CCn1c(SCc2nc(CC(=O)Nc3ccccc3OC)no2)nnc1-c1cccs1	-8	-13	-3	-9
COc1ccc(N(CC(=O)N2CCN(C)CC2)S(C)(=O)=O)cc1OC	-4	-2	-4	-4
Cc1ccc(/C=C2\SC(=S)N(CCC(=O)NNS(=O)(=O)c3ccccc3)C2=O)cc1	.	1	-33	22*
COc1ccc(NC(=O)c2ccc(-c3ccc(-c4noc(C)n4)cc3C)cc2)cc1N1CCN(C)CC1	.	.	.	21*
O=C1c2ccccc2C(=O)c2c(NCCCN(CCO)CCO)cccc21	-4	-27	37*	56*
Cc1cc(C)n2cnnc2n1	.	-2	-50	.
CN(CC(=O)NCCc1ccc(F)cc1)Cc1ccc(Br)cc1	.	.	.	-11
Cc1ccc(NC(=O)Cn2c(O)c(N=NC(=O)c3ccncc3)c3ccccc32)cc1	-2	21	12	-6
CCN1CCN(c2ccc(NC(=O)c3cccc(F)c3)cc2Cl)CC1	10*	-4	-2	3
O=C(Nc1cccc(F)c1)N(Cc1ccc(Cl)cc1)CC(O)C(F)(F)F (stereo not drawn)	0	4	-5	-7
Cc1ccc(-c2n[nH]c(=S)n2/N=C/C=C/c2ccccc2[N+](=O)[O-])cc1	-1	48	-27	-6
O=C(O)c1ccccc1-n1ncc2c1/C(=C/c1ccc(Cl)cc1)CC2	.	79*	-9	.
Cc1ccc(-c2nc(Nc3cccc(O)c3)c3ccccc3n2)cc1	.	.	.	22*
Cc1ccc(OCC(O)CN2C(=O)NC(C)(C)C2=O)cc1 (stereo not drawn)	14*	0	-10	-1
CN1C2=C(C#N)C(c3ccccc3)(C(F)(F)F)NC(=O)N2c2ccccc21 (stereo not drawn)	-1	13	-4	-3
CNC(=O)CN1C(=O)C2C3C=CC(C3)C2C1=O (stereo not drawn)	-1	5	-4	3
O=C(NCc1n[nH]c(=S)n1-c1cccc(Cl)c1)c1cccs1	-4	-9	-6	10
O=C(CN(C1CCCCC1)C1CCCCC1)N1CCc2ccccc2C1	-6	88*	-4	-8
Cc1ccccc1C1CC(c2ccccc2)Nc2ncnn21 (stereo not drawn)	4	4	-25	0
COc1ccc2nc(C)cc(N/N=C/c3cccc(OC)c3O)c2c1	.	.	.	-119
COc1ccc2c(c1)c(=O)c(C(=O)c1ccccc1)cn2Cc1ccc(C)cc1	14*	6	-13	-15
O=C(c1ccc(Cl)cc1Cl)N1CCc2ccccc21	.	.	.	-2
O=C1C2C(c3ccccc3)C=CC(c3ccccc3)C2C(=O)N1c1cccnc1 (stereo not drawn)	-2	6	-3	-6
CC(C)(C)OC(=O)C[C@H]1C/C=C\C[C@@H](CC(=O)NCCO)C(=O)N[C@H](Cc2ccccc2)COC1=O	.	.	.	-6
Cc1cc(C)c2c(N)c(C(=O)c3ccc(Cl)cc3)sc2n1	0	15	9	5
SMILES	Efa HMGR inh	14-3-3 Bad PPI	NCF1 inh	dFosB act
Cc1ccccc1NC(=O)Cc1nc(COC(=O)CCOc2ccccc2)cs1	.	.	.	-7
O=C(NC1c2ccccc2-c2ccccc21)c1ccco1	-6	-3	-11	7
COc1cccc(O[C@@H]2O[C@@H]3COC(C)(C)O[C@H]3[C@H](O)[C@H]2NC(C)=O)c1	10*	-12	-11	0
COc1cc2c(cc1NC(=S)NC(=O)/C=C/c1ccc(OC)c(OC)c1)oc1ccccc12	-7	81*[fluorescence artefact?]	37*	2
Cc1cc(OCC(=O)O)c2cccc(C)c2n1	-2	77*	2	-4
CCC(C)NC(=O)CCn1c(-c2ccc(F)cc2)cc(C(C)=O)c1C (stereo not drawn)	9.7*	-13	-8	-7
